Laboratory results published in PubChem BioAssay.
For part of these data: Potency and affinity values are given separately. Activity calls are given as the source filed them. Unless noted, how the calls were made is not given here.

What was measured:
[1] = antimalarial activity against Dd2 strain (AID 2302;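 active means growth inhibition above 50% at the single 2 µM test dose, taken to imply half-maximal potency below 2 µM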;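 further: 0% = DMSO untreated growth and 100% = chloroquine plus artemisinin killed control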); conditions: P. falciparum Dd2 in RBCs, LDH growth readout, 72 h; at 2 µM; active compounds read high
[2] = HepG2 cytotoxicity, primary screen, cytotoxicity control for P. falciparum antimalarial project, cell-based, ATP luminescence (AID 2303;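 active means inhibition above 50%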;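 further: 0% = DMSO wells and 100% = digitonin-killed cells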); conditions: HepG2 viability, 24-48 h, at 10 µM, active compounds read high
[3] = target: L-lactate dehydrogenase (Plasmodium falciparum (isolate CDC / Honduras)) (UniProt Q27743); assay: PfLDH activity inhibition – cell lysate, 3D7 strain, counter-screen for P. falciparum growth inhibition project (AID 2304);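 further: 0% = vehicle and 100% = reference inhibitor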; conditions: P. falciparum 3D7 crude extract, LDH APAD/NBT absorbance; at 2 µM; active compounds read high
[4] = inhibition of 3D7 malaria parasite growth – strain 3D7 (AID 2306);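 further: 0% = DMSO wells and 100% = chloroquine plus artemisinin control wells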; conditions: P. falciparum 3D7 erythrocytic growth, LDH absorbance, 72 h; at 2 µM; active compounds read high
[5] = target: Calcium-dependent protein kinase 1 (Plasmodium falciparum (isolate 3D7)) (UniProt P62344); assay: PfCDPK1 kinase inhibitors, biochemical, TCAMS library (AID 1159585; cut-off not given, nearly all actives have IC50 up to about 0.98 µM;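 further: inhibitors leave more ATP so luminescence rises with inhibition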); conditions: recombinant PfCDPK1, Kinase-Glo ATP depletion luminescence
[6] = target: Plasmodium falciparum protein kinase 6 (PK6, PF3D7_1337100) (UniProt Q8IDW1); assay: PfPK6 kinase inhibitors, biochemical, TCAMS library (AID 1159586); conditions: recombinant PfPK6, Kinase-Glo ATP depletion luminescence
[7] = target: Protein kinase 7 (PK7), Plasmodium falciparum 3D7 (PF3D7_0213400) (UniProt Q7YTF7); assay: inhibition of Plasmodium PK7 catalytic activity – biochemical, TCAMS antimalarial set, Kinase-Glo luminescence (AID 1159587); conditions: recombinant PfPK7, Kinase-Glo ATP depletion luminescence
[8] = target: Calcium-dependent protein kinase 4 (Plasmodium falciparum (isolate 3D7)) (UniProt Q8IBS5); assay: PfCDPK4 kinase inhibitors, biochemical, TCAMS library (AID 1159588; cut-off not given, nearly all actives have IC50 up to about 0.91 µM); conditions: recombinant PfCDPK4, Kinase-Glo ATP depletion luminescence
Chain of Calcium-dependent protein kinase 4 (Plasmodium falciparum (isolate 3D7)) (Q8IBS5 whole entry, looked up): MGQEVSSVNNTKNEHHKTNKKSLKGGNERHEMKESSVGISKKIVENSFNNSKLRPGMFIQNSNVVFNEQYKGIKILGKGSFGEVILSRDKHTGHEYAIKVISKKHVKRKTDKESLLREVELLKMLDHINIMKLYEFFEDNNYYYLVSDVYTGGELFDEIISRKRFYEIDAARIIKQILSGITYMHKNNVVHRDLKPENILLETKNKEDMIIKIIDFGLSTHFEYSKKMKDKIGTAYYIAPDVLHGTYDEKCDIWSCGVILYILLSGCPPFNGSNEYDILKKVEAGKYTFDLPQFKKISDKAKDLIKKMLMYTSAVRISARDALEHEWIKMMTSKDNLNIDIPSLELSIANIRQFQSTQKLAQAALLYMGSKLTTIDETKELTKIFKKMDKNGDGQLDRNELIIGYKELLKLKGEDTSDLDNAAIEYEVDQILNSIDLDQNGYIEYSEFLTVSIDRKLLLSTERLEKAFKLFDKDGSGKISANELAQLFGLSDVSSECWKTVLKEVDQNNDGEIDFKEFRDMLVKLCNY

Chain of Calcium-dependent protein kinase 1 (Plasmodium falciparum (isolate 3D7)) (P62344 whole entry, looked up): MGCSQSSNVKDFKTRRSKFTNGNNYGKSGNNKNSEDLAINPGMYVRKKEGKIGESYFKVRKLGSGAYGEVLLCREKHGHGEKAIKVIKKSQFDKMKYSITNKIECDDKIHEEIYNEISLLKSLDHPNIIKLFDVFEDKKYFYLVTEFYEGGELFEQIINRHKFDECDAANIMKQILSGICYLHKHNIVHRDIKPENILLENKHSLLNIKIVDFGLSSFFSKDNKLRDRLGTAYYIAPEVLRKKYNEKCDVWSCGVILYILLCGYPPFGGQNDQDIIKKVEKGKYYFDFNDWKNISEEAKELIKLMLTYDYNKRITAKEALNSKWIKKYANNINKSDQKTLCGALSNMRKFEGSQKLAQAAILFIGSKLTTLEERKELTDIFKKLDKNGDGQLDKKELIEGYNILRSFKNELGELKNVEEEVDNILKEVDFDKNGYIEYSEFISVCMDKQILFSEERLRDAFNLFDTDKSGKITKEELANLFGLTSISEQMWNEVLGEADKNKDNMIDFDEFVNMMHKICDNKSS
Chain of L-lactate dehydrogenase (Plasmodium falciparum (isolate CDC / Honduras)) (Q27743 whole entry, looked up): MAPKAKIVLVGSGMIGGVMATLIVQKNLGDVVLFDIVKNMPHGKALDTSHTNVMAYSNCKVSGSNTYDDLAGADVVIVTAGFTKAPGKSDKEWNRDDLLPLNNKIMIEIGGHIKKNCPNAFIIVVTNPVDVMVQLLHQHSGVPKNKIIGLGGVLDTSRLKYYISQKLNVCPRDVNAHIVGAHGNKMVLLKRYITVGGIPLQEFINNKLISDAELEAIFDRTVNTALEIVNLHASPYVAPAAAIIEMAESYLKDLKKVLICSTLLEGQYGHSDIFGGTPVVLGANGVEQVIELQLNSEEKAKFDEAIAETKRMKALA
Chain of Plasmodium falciparum protein kinase 6 (PK6, PF3D7_1337100) (Q8IDW1 1-305): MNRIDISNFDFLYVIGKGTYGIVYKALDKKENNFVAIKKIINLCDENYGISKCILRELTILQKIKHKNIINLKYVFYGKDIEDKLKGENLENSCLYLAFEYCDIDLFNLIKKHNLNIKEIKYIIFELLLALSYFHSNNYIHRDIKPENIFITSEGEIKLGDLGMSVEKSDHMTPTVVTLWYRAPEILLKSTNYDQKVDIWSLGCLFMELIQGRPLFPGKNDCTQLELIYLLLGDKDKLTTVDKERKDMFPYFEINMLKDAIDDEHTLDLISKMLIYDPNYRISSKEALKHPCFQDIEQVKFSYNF
Chain of Protein kinase 7 (PK7), Plasmodium falciparum 3D7 (PF3D7_0213400) (Q7YTF7 1-343): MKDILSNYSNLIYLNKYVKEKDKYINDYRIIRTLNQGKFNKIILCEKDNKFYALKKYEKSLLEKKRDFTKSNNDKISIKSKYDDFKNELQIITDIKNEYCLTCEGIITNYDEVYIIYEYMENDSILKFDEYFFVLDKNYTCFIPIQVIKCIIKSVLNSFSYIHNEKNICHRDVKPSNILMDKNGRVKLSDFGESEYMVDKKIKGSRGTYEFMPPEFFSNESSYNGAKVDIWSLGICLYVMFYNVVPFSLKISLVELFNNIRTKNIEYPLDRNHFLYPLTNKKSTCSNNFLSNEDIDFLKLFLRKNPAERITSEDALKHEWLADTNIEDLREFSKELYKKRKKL

COc1ccc(NC(=O)c2ccc(-c3cc(NC(=O)c4ccnc(N5CCCC5)c4)ccc3C)s2)cc1N1CCN(C)CC1
active: growth inhibition [1] 100% | growth inhibition [4] 100%
inactive: inhibition [2] 15% | inhibition [3] 6% | outcome [5] | outcome [6] | outcome [7] | outcome [8]

COc1ccc(CC(=O)NC(CCCN2CCC(c3ccccc3)CC2)c2ccc(Cl)c(Cl)c2)cc1OC (configuration not stated)
inactive: inhibition [2] 28% | inhibition [3] -7% | outcome [5] | outcome [6] | outcome [7] | outcome [8]
active: growth inhibition [1] 57% | growth inhibition [4] 82%

CC1CN(S(=O)(=O)c2ccc(NC(=O)c3cc(-c4ccccc4O)n[nH]3)cc2)CC(C)O1 (configuration not stated)
inactive: inhibition [2] 21% | inhibition [3] 1% | outcome [5] | outcome [6] | outcome [7] | outcome [8]
active: growth inhibition [1] 93% | growth inhibition [4] 97%

Nc1ncnc2cc(-c3cccc(NC(=O)Nc4ccccc4)c3)sc12
active: growth inhibition [4] 94%
inactive: growth inhibition [1] 33% | inhibition [2] 4% | inhibition [3] 9% | outcome [5] | outcome [6] | outcome [7] | outcome [8]

O=C(NC1CC1)c1cnc(N2CCC(c3ccccc3)CC2)c(Cl)c1
inactive: inhibition [2] 6% | inhibition [3] 0% | outcome [5] | outcome [6] | outcome [7] | outcome [8]
active: growth inhibition [1] 95% | growth inhibition [4] 94%

CCCNC(=O)C1CCN(C(c2ccccc2)c2ccc(Cl)c(Cl)c2)CC1 (configuration not stated)
active: growth inhibition [1] 90% | growth inhibition [4] 90%
inactive: inhibition [2] 15% | inhibition [3] 1% | outcome [5] | outcome [6] | outcome [7] | outcome [8]

Oc1ccc(CCNc2nc(NCc3ccccc3-c3ccc(C(F)(F)F)cc3)nc(N3CCCNCC3)n2)cc1
active: growth inhibition [4] 95%
inactive: growth inhibition [1] 2% | inhibition [2] 12% | inhibition [3] 0% | outcome [5] | outcome [6] | outcome [7] | outcome [8]

O=S(=O)(Nc1cccc(CCN2CCC(N3CCCCC3)CC2)c1)c1cccc2ccccc12
active: growth inhibition [1] 63% | growth inhibition [4] 99%
inactive: inhibition [2] 23% | inhibition [3] 2% | outcome [5] | outcome [6] | outcome [7] | outcome [8]

O=S(=O)(c1cccc(F)c1)c1ccc(Nc2ncnc3cc(Br)sc23)cc1Cl
active: growth inhibition [4] 86%
inactive: growth inhibition [1] 11% | inhibition [2] 20% | inhibition [3] -2% | outcome [5] | outcome [6] | outcome [7] | outcome [8]

CCOc1ccc2nc(N(CCCn3ccnc3)C(=O)C=Cc3cccs3)sc2c1
active: growth inhibition [1] 97% | growth inhibition [4] 97%
inactive: inhibition [2] -1% | inhibition [3] -1% | outcome [5] | outcome [6] | outcome [7] | outcome [8]

CCN(CC)CCNc1ccc(Nc2ccnc3cc4ccccc4cc23)cc1
active: growth inhibition [1] 99% | growth inhibition [4] 102%
inactive: inhibition [2] 36% | inhibition [3] -8% | outcome [5] | outcome [6] | outcome [7] | outcome [8]

COc1cccc(CC(=O)NC2CCN(c3ccnc4cc(Cl)ccc34)C2)c1 (configuration not stated)
inactive: inhibition [2] 9% | inhibition [3] -2% | outcome [5] | outcome [6] | outcome [7] | outcome [8]
active: growth inhibition [1] 85% | growth inhibition [4] 101%

O=C(Nc1cccc(CN2CCCN(Cc3ccc(O)cc3)CC2)c1)c1ccc(Br)cc1
active: growth inhibition [1] 54% | growth inhibition [4] 94%
inactive: inhibition [2] 19% | inhibition [3] -2% | outcome [5] | outcome [6] | outcome [7] | outcome [8]

O=C(Nc1ccc(Cn2ncc(N3CCCNCC3)c(Cl)c2=O)cc1)Nc1cccc(Oc2ccccc2)c1
inactive: growth inhibition [1] 41% | inhibition [2] 8% | inhibition [3] -5% | outcome [5] | outcome [6] | outcome [7] | outcome [8]
active: growth inhibition [4] 81%

CN1CCN(CC(=O)Nc2ccc(-c3ccc(-c4nc5ccc(C(F)(F)F)cc5[nH]4)s3)cc2)CC1
active: growth inhibition [1] 73% | inhibition [2] 84% | growth inhibition [4] 102%
inactive: inhibition [3] 5% | outcome [5] | outcome [6] | outcome [7] | outcome [8]

COc1ccc(CNC2CCN(C)CC2)cc1-c1ccc(S(=O)(=O)NCc2ccccc2)cc1
inactive: inhibition [3] 5% | outcome [5] | outcome [6] | outcome [7] | outcome [8]
active: growth inhibition [1] 99% | inhibition [2] 56% | growth inhibition [4] 100%

COc1ccc(CCNCCCCCCNCCc2ccc(OC)c(OC)c2Cl)c(Cl)c1OC
inactive: growth inhibition [1] -2% | inhibition [2] 19% | inhibition [3] 1% | outcome [5] | outcome [6] | outcome [7] | outcome [8]
active: growth inhibition [4] 96%

Cc1ccc(C(=O)NC2C(=O)NC2c2ccccc2)c(C)c1 (configuration not stated)
inactive: growth inhibition [1] -1% | inhibition [2] 7% | inhibition [3] -4% | outcome [5] | outcome [6] | outcome [7] | outcome [8]
active: growth inhibition [4] 90%

CCCOc1cccc(C(=O)N[C@@H](Cc2ccccc2)[C@H](O)CNCc2ccccc2OC)c1
active: growth inhibition [1] 61% | growth inhibition [4] 95%
inactive: inhibition [2] 11% | inhibition [3] 0% | outcome [5] | outcome [6] | outcome [7] | outcome [8]

Fc1cccc(Cl)c1-c1nc(NCCC(c2ccccc2)c2ccccc2)no1
active: growth inhibition [1] 87% | growth inhibition [4] 99%
inactive: inhibition [2] 4% | inhibition [3] -3% | outcome [5] | outcome [6] | outcome [7] | outcome [8]

Cc1cccc2[nH]c(-c3ccc(-c4cccc(NC(=O)NCc5ccc(F)cc5)c4)cc3)nc12
active: growth inhibition [1] 100% | inhibition [2] 82% | growth inhibition [4] 101%
inactive: inhibition [3] -1% | outcome [5] | outcome [6] | outcome [7] | outcome [8]

Cc1cccc2[nH]c(-c3cccc(-c4cccc(NC(=O)c5cncn5C)c4)c3)nc12
inactive: inhibition [2] -1% | inhibition [3] 0% | outcome [5] | outcome [6] | outcome [7] | outcome [8]
active: growth inhibition [1] 91% | growth inhibition [4] 103%

COCCCn1c(=N)c(C(=O)NCCc2ccc(OC)cc2)cc2c(=O)n3cccc(C)c3nc21
inactive: growth inhibition [1] 33% | inhibition [2] 18% | inhibition [3] -1% | outcome [5] | outcome [6] | outcome [7] | outcome [8]
active: growth inhibition [4] 95%

Cc1cc(OCC(=O)Nc2ccc(-c3nc4ccccc4[nH]3)cc2)cc(C)c1Cl
active: growth inhibition [4] 99%
inactive: growth inhibition [1] 0% | inhibition [2] 5% | inhibition [3] -1% | outcome [5] | outcome [6] | outcome [7] | outcome [8]

CSc1cccc(Nc2nc3ccc(S(=O)(=O)NCC(C)C)cc3n2C(C)C(C)C)c1 (configuration not stated)
inactive: inhibition [2] 3% | inhibition [3] -2% | outcome [5] | outcome [6] | outcome [7] | outcome [8]
active: growth inhibition [1] 91% | growth inhibition [4] 93%

Cc1cc(C(=O)Nc2ccc(C)c(-c3nc(N(C(=O)c4ccc(F)c(C)c4)C4CCNCC4)nc4c3ccc(=O)n4-c3c(F)cccc3F)c2)ccc1F
inactive: inhibition [2] 4% | inhibition [3] -3% | outcome [5] | outcome [6] | outcome [7] | outcome [8]
active: growth inhibition [1] 99% | growth inhibition [4] 99%

Cc1cccc2[nH]c(-c3ccc(-c4ccc(CN5CCCCC5)cc4)cc3)nc12
inactive: inhibition [2] 27% | inhibition [3] -2% | outcome [5] | outcome [6] | outcome [7] | outcome [8]
active: growth inhibition [1] 99% | growth inhibition [4] 100%

Fc1ccc2nc(-c3ccc(-c4cccc(CN5CCN(c6ccncc6)CC5)c4)cc3)[nH]c2c1
active: growth inhibition [1] 101% | inhibition [2] 66% | growth inhibition [4] 100%
inactive: inhibition [3] -3% | outcome [5] | outcome [6] | outcome [7] | outcome [8]

O=C(/C=C/c1ccc(Cl)c(Cl)c1)NCCCCCN1CCC(NC(=O)Nc2cccc(Cl)c2Cl)CC1
active: inhibition [2] 99% | growth inhibition [4] 104%
inactive: growth inhibition [1] 35% | inhibition [3] -5% | outcome [5] | outcome [6] | outcome [7] | outcome [8]

COc1ccc(-c2ccc(NC(=O)c3ccc(C#N)cc3)cc2)cc1CN(C)CCO
active: growth inhibition [4] 99%
inactive: growth inhibition [1] 44% | inhibition [2] 41% | inhibition [3] 9% | outcome [5] | outcome [6] | outcome [7] | outcome [8]

O=c1cc(NCCCNCc2ccc(C(F)(F)F)cc2F)[nH]c2ccccc12
inactive: growth inhibition [1] 48% | inhibition [2] 1% | inhibition [3] 8% | outcome [5] | outcome [6] | outcome [7] | outcome [8]
active: growth inhibition [4] 93%

O=C1OC2(CCN(Cc3cccc(-c4ncc[nH]4)c3)CC2)CN1CCNCc1ccccc1
inactive: growth inhibition [1] -1% | inhibition [2] -8% | inhibition [3] -1% | outcome [5] | outcome [6] | outcome [7] | outcome [8]
active: growth inhibition [4] 94%

Cn1c(NC(=O)C2CCC(CNC(=O)c3ccc(O)c(-c4ccc(Cl)c(Cl)c4)c3)CC2)nc2ccccc21 (configuration not stated)
active: growth inhibition [1] 100% | growth inhibition [4] 99%
inactive: inhibition [2] 40% | inhibition [3] 1% | outcome [5] | outcome [6] | outcome [7] | outcome [8]

CN1CCN(c2ccnc3ccc(NC(=O)Nc4ccc5ccccc5c4)cc23)CC1
inactive: inhibition [2] 2% | inhibition [3] -1% | outcome [5] | outcome [6] | outcome [7] | outcome [8]
active: growth inhibition [1] 99% | growth inhibition [4] 101%

COc1ccc(C(=O)Nc2ccc3nc(N4CCCCC4)cc(C)c3c2)cc1[N+](=O)[O-]
inactive: growth inhibition [1] 7% | inhibition [2] 17% | inhibition [3] -9% | outcome [5] | outcome [6] | outcome [7] | outcome [8]
active: growth inhibition [4] 96%

N#Cc1cc([N+](=O)[O-])ccc1-n1nc(-c2cccc(Cl)c2)n(CC2CCCO2)c1=S (configuration not stated)
inactive: inhibition [2] 0% | inhibition [3] -2% | outcome [5] | outcome [6] | outcome [7] | outcome [8]
active: growth inhibition [1] 89% | growth inhibition [4] 91%

Cc1cc(C)c2[nH]cc(C(=O)O)c(=O)c2c1
inactive: inhibition [2] -1% | inhibition [3] -6% | outcome [5] | outcome [6] | outcome [7] | outcome [8]
active: growth inhibition [1] 60% | growth inhibition [4] 93%

O=C(N[C@@H](CC1CCCCC1)C(=O)NCCN1CCCCC1)c1ccc(O)c(-c2cccc(C(F)(F)F)c2)c1
active: growth inhibition [1] 97% | growth inhibition [4] 99%
inactive: inhibition [2] -5% | inhibition [3] 6% | outcome [5] | outcome [6] | outcome [7] | outcome [8]

CN(C)CCCNC(=O)c1ccccc1Sc1ccccc1C#N
active: growth inhibition [4] 89%
inactive: growth inhibition [1] 3% | inhibition [2] 11% | inhibition [3] 2% | outcome [5] | outcome [6] | outcome [7] | outcome [8]
